RORgamma inh – qHTS for inhibitors of ROR gamma transcriptional activity | Nuclear receptor ROR-gamma (Mus musculus), P51450 | 310,000 compounds, 5.4% hits | AID 2551, 2010 | Drosophila S2 Gal4-RORgamma UAS-luciferase reporter, 20 h | Potency, µM (highest dose often 53.6 µM), without a hit: at the highest dose activity change, negative = inhibition, usual class: inhibitors; note: potency is the fitted concentration of half-maximal effect; nearly all actives have a fitted effect of over 60% in size
Target sequence (P51450 whole entry, looked up, the tested form may be a part): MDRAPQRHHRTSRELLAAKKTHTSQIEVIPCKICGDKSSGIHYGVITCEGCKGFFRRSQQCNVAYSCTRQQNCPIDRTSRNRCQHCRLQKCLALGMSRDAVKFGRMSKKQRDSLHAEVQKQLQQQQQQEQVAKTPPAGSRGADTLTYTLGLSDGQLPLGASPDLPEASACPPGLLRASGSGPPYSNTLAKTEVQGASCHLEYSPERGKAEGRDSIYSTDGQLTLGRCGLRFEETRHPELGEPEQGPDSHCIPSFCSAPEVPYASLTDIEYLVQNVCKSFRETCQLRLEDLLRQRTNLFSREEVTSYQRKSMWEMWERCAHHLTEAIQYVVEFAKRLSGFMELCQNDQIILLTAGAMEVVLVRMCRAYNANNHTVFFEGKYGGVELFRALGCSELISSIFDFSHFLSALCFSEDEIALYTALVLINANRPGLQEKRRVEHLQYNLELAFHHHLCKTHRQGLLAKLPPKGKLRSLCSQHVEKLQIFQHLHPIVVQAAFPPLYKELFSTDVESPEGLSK
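A Gal4/UAS one-hybrid system in insect cells: metallothionein-promoter Gal4–ROR gamma fusion plus Photinus luciferase reporter. Copper sulfate 700 uM final, 20 hr ambient incubation, luminescent detection after 10 min with reagent.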
LDHA block – qHTS assay for inhibitors of human lactate dehydrogenase; purified LDHA, NADH/diaphorase-resazurin fluorescence; hits give low values; activity change, % (values are at about 110 or 230 µM); 480,000 compounds, 0.15% hits; AID 1347041, 2019; in the data active = activity change below about -30%; inconclusive = mostly about -25% to -30%;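 note: plate controls were DMSO wells for no effect and wells without enzyme for full effect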
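Human LDH5 at 2 nM final in Tris HCl pH 7.4 with 0.06 mM NADH and 0.2 mM pyruvate, reacted 5 minutes at room temperature. Remaining NADH coupled via diaphorase/resazurin; resorufin fluorescence read at 0 and 20 minutes, normalized to enzyme-free and DMSO wells.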
IL-1B inflam inh – qHTS for Inhibitors of Inflammasome Signaling: IL-1-beta AlphaLISA Primary Screen; 360,000 compounds, 4.7% hits; THP-1 LPS/ATP IL-1B secretion, AlphaLISA, 16 h; hits give low values; AID 743279, 2014; activity change, % at 57.5 µM; in the data active = activity change below about -50%; inconclusive = mostly about -30% to -49%
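THP-1 cells pretreated 1 hr with compounds (up to 57.5 uM final), then stimulated with LPS (250 ng/mL final) plus ATP (1.25 mM final); secreted IL-1B measured by AlphaLISA after 16 hr, decreased signal indicating inhibition.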
DT40 TDP1 no CPT – qHTS for Inhibitors of human tyrosyl-DNA phosphodiesterase 1 (TDP1): qHTS in cells in absence of CPT. DT40 Tdp1-/- hTDP1 cells, no CPT, ATP luminescence, 48 h. Potency, µM (series often up to 46.2 µM), without a hit: at the highest dose activity change, negative = growth inhibition, most hits filed as inhibitors. 420,000 compounds, 15% hits. AID 686978, 2013; note: potency is the fitted concentration of half-maximal effect; nearly all actives have a fitted effect of over 55% in size
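No-CPT arm: Tdp1-/-;hTDP1 DT40 cells (400/well) plus compounds, incubated ≥48 hr at 37 °C. Readout CellTiter-Glo luminescence.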
DT40 TDP1 CPT – qHTS for Inhibitors of human tyrosyl-DNA phosphodiesterase 1 (TDP1): qHTS in cells in presence of CPT; chicken DT40 Tdp1-/-;hTDP1 cells + 20 nM CPT, ATP luminescence, 48 h; 420,000 compounds, 12% hits; Potency, µM (titrated, usually from 46.2 µM), inactives show top-dose activity change, negative = growth inhibition, most hits filed as inhibitors; note: potency is the fitted concentration of half-maximal effect; nearly all actives have a fitted effect of over 55% in size
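Chicken DT40 Tdp1-/- cells stably complemented with human TDP1 were seeded at 400 cells/well in medium containing 20 nM camptothecin, exposed to pin-transferred compounds, and grown at 37 °C for at least 48 hr. Viability was read as ATP luminescence.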
Gal4-VP16 FLuc – VP16 counterscreen qHTS for inhibitors of ROR gamma transcriptional activity. Drosophila S2 Gal4-VP16 UAS-luciferase, luminescence, 20 h. Potency, µM (top dose mostly 53.6 µM), for the others: at the highest dose activity, negative = inhibition, hits mostly inhibitors. 310,000 compounds, 3.5% hits. AID 2546, 2010;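 note: Gal4-VP16 expression switched on by copper sulfate through the metallothionein promoter; potency is the fitted concentration of half-maximal effect; nearly all actives have a fitted effect of over 50% in size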
* marks the source's active call; other numbers are inactive results; ? = inconclusive; . = not tested or not shown; [ ] = dose if it differs, or a comment. Most compounds without a hit are left out; they make up all but 18% or so of the library. Unless noted, calls come from the whole dose curve; as a rule, active = well fitted curve in the direction sought with a large enough effect; inconclusive = small, poorly fitted or top-dose-only effect, or another doubt; inactive = no such curve, though single readings can be large; an effect the other way counts as inactive or inconclusive. Unless noted, % is set by controls: 0 for no effect and ±100 for the full control effect.

SMILES | RORgamma inh | LDHA block | IL-1B inflam inh | DT40 TDP1 no CPT | DT40 TDP1 CPT | Gal4-VP16 FLuc
O=C(CCN1CCN(c2cnccn2)CC1)Nc1ccccc1F | . | -1 | . | . | . | .
CC12COC3(C(=O)Nc4ccccc4F)CC1CCC32C (configuration not stated) | 10µM* | -6 | 21 | -16% | -12% | -2%[10 µM]
O=C(Nc1ccc(SC(F)F)cc1)c1ccc2nccnc2c1 | ? | 4 | -97* | ? | ? | -19%
O=C(CSc1nnnn1C1CCCC1)NCc1ccc(CN2CCOCC2)cc1 | . | 0 | . | . | . | .
O=C1CC(c2ccc(OCCCCCOc3ccc(C4CC(=O)NC4=O)cc3)cc2)C(=O)N1 (configuration not stated) | ? | -3 | -131* | ? | -27% | -13%
O=c1oc2ccccc2cc1-c1csc(Cc2nc(-c3ccc(Br)cc3)cs2)n1 | 46% | -7 | -1 | 16µM* | ? | 1%[0.365 µM]
COc1cc(CC(=O)NNC(=O)c2cc(C)oc2C)cc(OC)c1OC | -1% | -5 | -5 | 10% | 12% | 0%
COC(=O)c1ccc(N2CCN(C)CC2)c(NC(=O)c2sc3ccccc3c2Cl)c1 | . | -1 | -14 | 16µM* | 23µM* | .
CC1OC2(C)OC(=N)C1(C#N)C(C#N)(C#N)C2c1ccccc1 (configuration not stated) | -15% | 12 | 0 | ? | -23% | -20%
N#CC1=C(N)Oc2c(ccc3ccccc23)C1c1cccs1 (configuration not stated) | -8% | 14 | 55 | 0.63µM* | 0.56µM* | 11%
Cc1ccc(NC(=O)C(=O)c2cc(C)n(-c3ccc(F)cc3)c2C)cc1C | . | -1 | . | 21µM* | ? | .
O=C(c1cc(C(F)(F)F)cc(C(F)(F)F)c1)N1CCCC(CO)C1 (configuration not stated) | . | 1 | . | . | . | .
Cc1ccccc1NC(=O)CSc1nccn2nc(-c3cccc4ccccc34)cc12 | . | -6 | . | . | . | .
CCOC(=O)C1CCN(c2nc3ccccc3n3c(=O)n(CC(=O)Nc4ccccc4C#N)nc23)CC1 | . | -9 | . | . | . | .
CCN(CC)CCC(=O)N1c2ccccc2CCc2ccc(NC(=O)OC)cc21 | 5% | 0 | -62* | -7% | -21% | 0%
COc1ccccc1NC(=S)NC1CCCCCCCCCCC1 | 2.8µM* | 2 | 5 | 21µM* | 10µM* | ?
CCCCC(=O)N(C)c1c(CC)nc2c(OCc3cc(Cl)cc(Cl)c3)cccn12 | . | 2 | -62* | ? | ? | .
COc1ccc(-c2nn(-c3ccccc3)cc2/C=N/Nc2ccc(S(N)(=O)=O)cc2[N+](=O)[O-])cc1OC | ? | -3 | 16 | ? | -26% | ?
O=C(O)Cn1cc(/C=C/[N+](=O)[O-])c2ccccc21 | -2% | 1 | -11 | -9% | -1% | 16%
Clc1ccc(-c2nc(CSc3nncc4ccccc34)no2)cc1 | . | 5 | . | . | . | .
O=C1CN(C(=O)Cn2ccc3cc(Cl)ccc32)CCN1 | . | 7 | . | . | . | .
Nc1ccc(C2=CSC3=NCCCN23)cc1 | . | 7 | . | . | . | .
CC(NC(=O)c1ccc2c(c1)sc1nc(-c3ccc(F)cc3)cn12)c1ccccc1 (configuration not stated) | . | 4 | . | . | . | .
Cc1ccc(C(=O)CCS(=O)(=O)c2ccc(Cl)cc2)cc1 | 16µM* | -7 | 0 | 2.9µM* | 2.9µM* | ?
CCN1C(=O)c2ccccc2S(=O)(=O)c2ccc(C(=O)NCc3ccc(F)cc3)cc21 | . | 1 | . | 23µM* | ? | .
SMILES | RORgamma inh | LDHA block | IL-1B inflam inh | DT40 TDP1 no CPT | DT40 TDP1 CPT | Gal4-VP16 FLuc
CC1=C([N+](=O)[O-])C(c2ccc3c(c2)OCO3)N(C)C(=O)N1C (configuration not stated) | -29% | 1 | -2 | 21µM* | 8.2µM* | 14%
CCOC(=O)c1sc(NC(=O)Nc2cccc(Cl)c2)nc1C | . | 1 | . | . | . | .
CCn1c(=O)c(C(=O)NCc2ccc(OC)cc2)c(O)c2ccccc21 | -12% | -1 | 40 | 23µM* | 23µM* | ?
CC(C)(C)c1csc(NC(=O)c2ccncc2)n1 | 35% | -3 | 19 | 21µM* | ? | ?
CCC1CCCCN1C(=O)CSc1nnc(-c2c[nH]c3ccccc23)o1 (configuration not stated) | 3% | -4 | -21 | ? | 21µM* | -3%
S=C(Nc1ccn(C23CC4CC(CC(C4)C2)C3)n1)NC1CCCC1 | . | 8 | . | . | . | .
CCCN(CCC)CCNC(=O)c1cc2c(-c3ccccc3F)nn(C)c2s1 | 14% | 4 | -92* | ? | ? | 8%
COCCNC(=O)C(c1ccco1)N(C(=O)Cn1nnc2ccccc21)c1ccccc1C (configuration not stated) | -7% | -1 | 5 | -3% | -8% | 4%
Cc1ccccc1C(=O)NC(=S)NCCC1=CCCCC1 | 4µM* | -5 | 63 | ? | -22% | 16µM*
CCCC(=O)N(c1ccc2oc(C)c(C(C)=O)c2c1)S(=O)(=O)c1ccc(C(=O)O)cc1 | -21% | -8 | 8 | ? | -12% | 2%
COc1ccccc1N1CCN(c2nc3ccc(C)cc3nc2-n2nc(C)cc2C)CC1 | . | -8 | . | 21µM* | 23µM* | .
O=C(CCc1ncc(-c2ccc(F)cc2F)o1)Nc1ccc2c(c1)C(=O)NC2 | . | -2 | . | . | . | .
COc1cc(C(c2c(C)[nH][nH]c2=O)c2c(C)[nH][nH]c2=O)ccc1OC(=O)c1cccc([N+](=O)[O-])c1 | 21% | 11 | -13 | -18% | 0% | 9%
CCCCn1c(Oc2ccccc2Cl)nc2c1c(=O)n(C)c(=O)n2C | . | -7 | . | . | . | .
O=c1c2ccccc2nc(/C=C/c2ccc(Cl)cc2)n1CCO | ? | -4 | -74* | ? | 21µM* | 1%
Cc1cc(C)c(NC(=O)CCCc2cccs2)c(Cl)c1 | . | 0 | . | . | . | .
COc1ccc(C(=O)NC2CCCc3c2cnn3-c2ccc(C)c(C)c2)c(OC)c1OC (configuration not stated) | ? | -1 | 43 | ? | ? | -26%
Cc1ccccc1CN(C)CC(=O)Nc1cccc(S(=O)(=O)N(C)c2ccccc2)c1 | ? | 1 | 17 | 16µM* | 21µM* | 4%
O=C(NCCCN1CCOCC1)c1ccc2c(=O)n(Cc3ccc(Cl)cc3)c(=S)[nH]c2c1 | 11µM* | 1 | -20 | -25% | ? | ?

Bioassay records deposited in PubChem BioAssay by National Center for Advancing Translational Sciences (NCATS).
